For 103 molecules, INHIBITION results are on record in ChEMBL document CHEMBL4513216, “Probing the Open Global Health Chemical Diversity Library for Multistage-Active Starting Points for Next-Generation Antimalarials” (ACS Infect Dis, 2020).

In all, about 69,000 compounds went through this assay and about 8,600 (12%) showed an effect of 50% or more. The entries come from a sample that favours strong results as a whole.

This test deals with Plasmodium berghei. Description: Screen against P. berghei liver stage (PbLuc), transformed with Luciferase, at 10uM. Type of test: functional, HepG2. As to conditions: tested at 10 uM.
With `Cc1ccc(C(=O)NCC(C)CN2CCCC2=O)c(=O)[nH]1` (stereo not drawn), the INHIBITION stood at 37.1%. The same measure for `CC(C)(C)c1ncc(C(=O)NCCNC(=O)Cc2ccccc2)s1`: 45.7%; for `Cc1nnc(N2CC[C@@]3(O)CCNC[C@H]3C2)c2ccccc12`: 25.8%. `CC(=O)NCc1nnc2n1CCN(c1ncnc3c(C)csc13)CC2`: the INHIBITION was 24.7%. For `CC(C)C[C@H](N)c1nnc(SCC(N)=O)o1`, the INHIBITION is listed as -21.4%. Turning to `O=C(CNC(Cn1cccn1)c1ccccc1)Nc1cnccn1` (stereo not drawn), the INHIBITION is given as -12.4%. As to `COC(=O)N1CCC(Nc2ccc(Cl)c(C#N)n2)CC1`, the INHIBITION was 8.12%.

Regarding `CC(C)(C)n1cc(C(=O)N2CCN(Cc3ccncc3)CC2)cn1`, the INHIBITION stood at 24.15%.

As for `COCC1CC2(CCN(C(=O)c3ccco3)CC2)CN1C(C)C` (stereo not drawn), the INHIBITION turned out to be 17.4%. Turning to `CCc1ncncc1C(=O)N1CCCN(Cc2ccc(C#N)cc2)CC1`, the INHIBITION turned out to be 19.6%. With `COc1cc(C)c(C(C)Nc2ncc(C(N)=O)cc2Cl)cc1OC` (stereo not drawn), the INHIBITION is given as -37.7%. The figure for `Cc1ccc(N2CCC3(CCN(C(=O)N(C)C)CC3)CC2)nn1` is 35.4%. The same measure for `CC(=O)N1CCC(Cc2cnc(C(=O)N3CCCC3)cn2)C1` (stereo not drawn): 7.52%; for `Cc1c(-c2ccccc2)ncn1CC(c1cccnc1)N1CCOCC1` (stereo not drawn): 37.2%. The figure for `CC(C)(CN1CCC(Cc2ccc(CO)cc2)C1)N1CCOCC1` (stereo not drawn) is 23.5%; for `CC(CNCc1ccc2c(c1)n(C)c(=O)n2C)Oc1ccccn1` (stereo not drawn) it is -8.51%. As to `COc1ccccc1C(=O)N(C)C1CCN(c2ccccn2)CC1`, the INHIBITION came out at 19.5%. The figure for `Cc1cc(C(=O)NCc2cccnc2N2CCCC(O)C2)[nH]n1` (stereo not drawn) is 34.5%; for `O=S(=O)(NCC1COc2ccccc2C1)N1CCCC1` (stereo not drawn) it is -30%. As for `CN1CCO[C@@H]2CN(C(=O)NCc3cccc(F)c3)CC[C@@H]2C1`, the INHIBITION turned out to be 17.7%. The figure for `O=C(NC1CCC1)[C@@H]1C[C@@H]2CCN(CCc3ccccc3)C[C@H]2O1` is 81.2%. Consider `CC(CC(=O)N1CCCS1(=O)=O)c1ccccc1C(F)(F)F` (stereo not drawn), for which the INHIBITION is on record as 50.1%. The same measure for `c1ccc(CC2CCN(Cc3ccnc(-c4cccnc4)n3)CC2)cc1`: 50%.

For `Cc1cccc(CN2CCC3(CC2)COC(COCC2CC2)C3)n1` (stereo not drawn), the INHIBITION is reported as 43%. The figure for `CCOC(=O)N1CCC2(CC1)N=C(CCC(C)C)NC2=O` is -65%. The figure for `CN(CC(N)=O)Cc1ccc(F)cc1Cl` is -59.5%; for `Cc1ccc(CN2C[C@@H]3CCCO[C@@H]3[C@H](N(C)Cc3ccco3)C2)o1` it is 18.5%. The same measure for `Cc1cc(C(=O)N2CCCC2c2nc(O)cc(C(C)C)n2)on1` (stereo not drawn): 51.5%; for `Cc1ccc(-n2cc(C)cn2)c(NC(=O)NC2(C)CCOC2)c1` (stereo not drawn): 56.3%; for `CN(C)Cc1ccccc1CN(C)C(=O)c1ccoc1`: 11.1%. For `CC(C)Cc1ncc2c(n1)CN(C(=O)Cn1c(=O)oc3ccccc31)C2`, the INHIBITION was determined as 54.5%. The figure for `CCOc1ccc(CNC(C)c2ccc3[nH]c(=O)[nH]c3c2)cc1` (stereo not drawn) is 4.71%; for `COc1ccc2nnc(C(=O)NC3CCCC3)nc2c1` it is -65.8%; for `CN(C)CC(=O)N1CCC2(CC1)COCCN(Cc1ccncc1)C2` it is 61.4%. Take `Cc1cc(C)c(CNC(=O)CC2CCCO2)c(=O)[nH]1` (stereo not drawn): the INHIBITION is given as 14.55%. The same measure for `Cc1nc2ccc(C(=O)N3CCN(CCO)[C@@H]4CS(=O)(=O)C[C@@H]43)cc2o1`: 22.3%; for `N#Cc1cccnc1NCc1ccc(S(=O)(=O)NC2CC2)cc1`: -15.2%. On to `CSCCCN1CC[C@@]2(O)CCN(c3ncccn3)C[C@H]2C1`, for which the INHIBITION was 38.3%.

With `CNc1cncc(C2CCCN2S(=O)(=O)c2cccc(F)c2)n1` (stereo not drawn), the INHIBITION is 14.7%. For the molecule `CC(C)=CCN1CCN(Cc2cc(C)n[nH]2)CC1CCO` (stereo not drawn), the INHIBITION is listed as 26.6%. The figure for `Cc1cnn(C2CN(CC(=O)NCCc3cccs3)C2)c1` is 45.7%; for `CC(C)(O)CN1CCN(C(=O)c2sccc2C#N)CC1` it is 54.4%. The same measure for `COc1ccc(C(C)NS(=O)(=O)c2ccc3c(c2)CCC(=O)N3)cc1F` (stereo not drawn): 20.2%.

As to `Cc1oc(-c2ccsc2)nc1CNC(C)Cn1cccn1` (stereo not drawn), the INHIBITION is on record as 39.7%.

In the case of `COC(=O)c1cccc(CNC(=O)CC(F)(F)F)c1`, the INHIBITION is listed as 51.4%. Regarding `Cc1ccc(C(=O)N2CCO[C@H]3[C@H](OCCN(C)C)CC[C@@H]32)o1`, the INHIBITION is on record as -26.1%. The same measure for `CN(Cc1ccc2c(c1)OCCO2)Cc1nc2c(cnn2C)c(=O)[nH]1`: 59.4%; for `CC(=O)N1CCCN(C(=O)NCC2(c3cccs3)CCCC2)CC1`: 23.9%; for `CC(C)c1nnc2n1CCN(CCS(=O)(=O)c1ccccc1)C2`: 4.71%. The figure for `Cc1nc(CN2C(=O)CCC23CCN(Cc2cccn2C)CC3)cs1` is 29.3%; for `CN1CCN(C(=O)c2cccn2C)c2ccccc2C1` it is -39.2%.

As for `Cc1cc(CNC2(CO)CCOCC2)ccc1Br`, the INHIBITION is given as 18.6%. In the case of `Cc1noc([C@]23COC[C@H]2CN(C(=O)Cc2ccsc2)C3)n1`, the INHIBITION was found to be 38.5%.

As for `CSc1ccccc1NC(=O)C1CSc2ncc(C)c(=O)n2C1` (stereo not drawn), the INHIBITION came out at 60%. For `COc1c(C2CCCN2CC(=O)Nc2nccs2)c(C)nn1C` (stereo not drawn), the INHIBITION was -24.7%. Take `Cc1cc(CN(C)CCC(O)c2ccccc2)no1` (stereo not drawn): the INHIBITION turned out to be 30.3%. The same measure for `COCC1CC2(CCN(C(=O)c3cc(C)oc3C)CC2)CN1C(C)C` (stereo not drawn): 6.8%; for `CCOCc1nc2c(c(NC(CC)c3ccncc3)n1)CCNCC2` (stereo not drawn): 37.7%. With `Cc1ccc2cccc(C(=O)NCCOCC3CC3)c2n1`, the INHIBITION is given as -58.5%. The same measure for `COCC1Cn2nnc(-c3cnn(C)c3)c2CN1Cc1ccc(C)s1` (stereo not drawn): 11.8%; for `CCOc1ccc(C(=O)N2C[C@@H]3CC[C@H]2CN(C)C3)cc1OCC`: 28%; for `CCN1CCNC(=O)C12CCN(C(=O)c1ccccn1)CC2`: -5.25%.

Regarding `c1cncc(CN2CCC3(CCCN(c4nncs4)C3)C2)c1` (stereo not drawn), the INHIBITION was -11.6%. The same measure for `Cc1ccc(OCC(O)CN2CCc3c(ncn3C3CC3)C2)cc1` (stereo not drawn): 58.5%; for `COc1cccc(N2CCN(Cc3nccc(OC)c3OC)CC2=O)c1`: 11.2%; for `COc1ccc(C(=O)COc2coc(CN3CCCCC3)cc2=O)cc1`: 44.9%.

Turning to `C=C(C)COc1cccc(CNC(CC)c2ccnn2C)c1` (stereo not drawn), the INHIBITION turned out to be 66.6%. The same measure for `O=C(CCc1ccncc1)N1CCCC(n2cccn2)C1` (stereo not drawn): 24.39%; for `O=C(NC1CCCN(c2ccccc2Cl)C1)c1nc(=O)[nH][nH]1` (stereo not drawn): -6.05%.

Consider `Cc1nnsc1C(=O)NCc1cccnc1N(C)C`, for which the INHIBITION stood at 51.5%. The figure for `Cc1ccc(F)cc1NC(=O)c1[nH]ncc1Br` is 11.7%; for `CCOC(=O)C(C)Nc1ccc(CCN2CCOCC2)cc1` (stereo not drawn) it is -30.1%. For `CCN(CC1CCOC1)C(=O)c1ccc(N(C)C)cc1F` (stereo not drawn), the INHIBITION is recorded as 13.8%. Regarding `CC(=O)N1CCCC1CCc1ccnc(-c2cncnc2)c1` (stereo not drawn), the INHIBITION turned out to be 27.45%. The same measure for `CNS(=O)(=O)c1ccc(CNC(=O)Nc2cn[nH]c2)cc1`: 50.3%. The same measure for `Cc1cc2nc(C(C)C)cc(N3CCC(O)CC3)n2n1`: 11.3%; for `Cn1cc(CN2CCOC3(CCCN(c4cccc(F)c4)C3)C2)cn1` (stereo not drawn): 73%; for `Cc1csc(N2CCCN(C(=O)C3(C#N)CCCC3)CC2)n1`: -33.32%. The figure for `CSc1ccccc1CN1CCCn2nc(CNC(=O)N(C)C)cc2C1` is -19.4%; for `COCCNC(=O)Cn1cc(OCc2ccccc2)c(=O)cc1CO` it is -8.66%.

Consider `CC(C)CC(=O)N1CC(=O)c2sc(Nc3ccc(F)cc3)nc2C1`, for which the INHIBITION is listed as 51.5%. The same measure for `CC(C)c1noc(CCCC(=O)N2CCN(Cc3ccsc3)CC2)n1`: 21.5%; for `O=C(c1cccc(C2CCNC2)c1)N1CCC(N2CCC(O)CC2)CC1` (stereo not drawn): 35.1%.

Consider `Cc1cc2c(cc1Cl)C=CC1(CCN(CC(=O)NC3CCCC3)CC1)O2`, for which the INHIBITION was 80%. The same measure for `Cn1ccnc1CN(CCO)Cc1ccc(C(F)(F)F)cc1`: 29.8%; for `Cc1nc(CN2C[C@@H]3CN(C(=O)c4cnccn4)C[C@@H]3C2)cs1`: -13.2%.

Turning to `CCCN1C[C@@H]2CC[C@H]1CN(Cc1ccc(Cn3cccn3)cc1)C2`, the INHIBITION stood at -27.5%. The figure for `CC(C)(C)CN1CCOC[C@H]1c1nc(-c2cccc(F)c2)c[nH]1` is 64.8%; for `Cc1cccc(=O)n1CCCNc1ncnc2c1CCNCC2` it is -1.98%. The figure for `CCN(C(=O)CCc1ccc2c(c1)OCO2)C1CC(=O)NC1=O` (stereo not drawn) is 7.97%. The figure for `CN(C)c1cccc(C(=O)N2CCn3c(nnc3C3CC3)C2)c1` is 25.4%. Turning to `COc1ccc(Cc2ncc3c(n2)CN(C(=O)C(C)(C)OC)C3)cc1`, the INHIBITION stood at 11.2%. The same measure for `CC(C)(C)c1nnc(CN2CCCC2Cn2cncn2)o1` (stereo not drawn): 32.707%; for `Cc1cc(CN2C[C@@H]3COC[C@@H](C(=O)N4CCCCO4)[C@@H]3C2)no1`: 34.6%. The figure for `CN1CCN(c2cc(CNC(=O)c3ccc(Cl)o3)ccn2)CC1` is 38.45%. Regarding `CC(=O)N[C@H]1CCO[C@@H](c2cccc(NC(=O)c3cccc(F)c3)c2)C1`, the INHIBITION was 6.74%. The figure for `O=C(CCC(F)(F)F)NCC1CCCS1` (stereo not drawn) is 31.5%; for `O=C1CSc2ccccc2N1Cc1noc(C2CCCO2)n1` (stereo not drawn) it is 7.6%; for `CN(C)CCCN(C)C1CCN(c2cccc(-c3cscn3)c2)CC1` it is 52.2%. The figure for `CCN1CCOC(CNCc2cnc(C(C)(C)C)s2)C1` (stereo not drawn) is 46.5%; for `O=C(c1cccc(Cl)c1)N1CC[C@H]2[C@H]1CCN2CC1CCOCC1` it is 30.1%.

Take `Cc1cccc(CN2C[C@@H]3OCCN(C)[C@@H]3C2)n1`: the INHIBITION is reported as -22.7%. The same measure for `O=c1[nH]ncn1-c1cccc(C(F)(F)F)c1`: 42.1%.
